# VACV mCherry inh: vaccinia inhibition (mCherry reporter); actives 0.63% (n = 310,000); AID 720579; Potency, µM (titrated, usually from 36.5 µM), for the others: at the top dose activity change, negative = inhibition, usual class: inhibitors; Vaccinia virus mCherry reporter infection, fluorescence; calls by dose curve; tested in A549 cells; note: potency is the fitted concentration of half-maximal effect; % is set by controls: 0 for no effect and ±100 for the full control effect; nearly all actives have a fitted effect of over 35% in size
# HCMV antiviral: blocks human cytomegalovirus replication; activity change, negative = inhibition, % at 57.5 µM; actives 4.5% (n = 410,000); AID 1259415; HFF cells, HCMV-luciferase reporter, 72 h; stronger effect = lower value; in the data active = activity change below about -60%; inconclusive = no clear call, values can overlap the other calls; inactive = above about -39%; note: % is set by controls: 0 for no effect and ±100 for the full control effect
#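 Luciferase read-out from HCMV-luciferase-infected HFFs (MOI 1 PFU/cell) 72 h post infection at 37C; compounds added after 16 h cell attachment; activity normalized between buffer-only basal and Salinomycin (10uM) inhibitor controls.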
# VACV Venus inh: inhibitors of vaccinia virus (Venus reporter); Vaccinia virus Venus reporter expression, fluorescence; Potency, µM (highest dose often 36.5 µM), inactives show top-dose activity change, negative = inhibition, actives largely listed as inhibitors; actives 0.46% (n = 330,000); AID 720580; calls by dose curve; tested in A549 cells; note: potency is the fitted concentration of half-maximal effect; % is set by controls: 0 for no effect and ±100 for the full control effect; nearly all actives have a fitted effect of over 30% in size
# HCV inhibitor: blocks hepatitis C virus. Potency, µM (top dose mostly 41.8 µM), without a hit: top-dose activity change, negative = inhibition, usual class: inhibitors. Huh7.5.1 HCVcc-Cre infection, luciferase reporter, 44 h. actives 3.4% (n = 340,000); note: potency is the fitted concentration of half-maximal effect; % is set by controls: 0 for no effect and ±100 for the full control effect
#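 Reporter virus HCVcc-Cre (~0.5 moi) infects cells exposed to compound; seeding density 1,000 cells/well with 4 h settling beforehand. Luminescence, 15 sec read, taken 44 h post-infection following a 15 min RT substrate incubation.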
# Sm TGR inh: inhibitors of Schistosoma mansoni thioredoxin glutathione reductase. Q962Y6. purified TGR, DTNB reduction, TNB absorbance 405 nm. Potency, µM (titrated, usually from 114 µM), for inactives: top-dose activity change, negative = inhibition, actives largely listed as inhibitors. actives 3% (n = 360,000); note: potency is the fitted concentration of half-maximal effect; % is set by controls: 0 for no effect and ±100 for the full control effect; nearly all actives have a fitted effect of over 60% in size
#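 Kinetic colorimetric format: TGR-catalysed, NADPH-driven DTNB reduction monitored via TNB absorbance. Enzyme dispensed at 20 nM; compound exposure 15 min at room temperature before reaction start.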
# FMDV inh: foot and mouth disease virus antiviral activity; FMDV antiviral cell-based qHTS; Potency, µM (series often up to 57.9 µM), for inactives: at the highest dose activity change, negative = inhibition, most hits filed as inhibitors; actives 1.2% (n = 410,000); AID 1159524; calls by dose curve; tested in HEK293T cells; note: read-out not given here; potency is the fitted concentration of half-maximal effect; % is set by controls: 0 for no effect and ±100 for the full control effect; nearly all actives have a fitted effect of over 45% in size
# HCV inh confirm: confirmation of hepatitis C virus inhibitors; shares compounds with HCV inhibitor; HCVcc-Cre infectious virus cell assay, luciferase, inhibition; Potency, µM (doses to about 41.8 µM), inactives show at the highest dose activity, negative = inhibition, actives largely listed as inhibitors; actives 78% (n = 640); AID 720575; note: potency is the fitted concentration of half-maximal effect; nearly all actives have a fitted effect of over 80% in size
# HCV cytotox: counter-screen for HCV inhibitors: host cell cytotoxicity. shares compounds with HCV inhibitor. actives 22% (n = 640). Potency, µM (top dose mostly 41.8 µM), for the others: top-dose activity change, negative = cytotoxicity, usual class: inhibitors. HCV host cell line cytotoxicity counterscreen;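 note: potency is the fitted concentration of half-maximal effect; 44 h compound exposure; % is set by controls: 0 for no effect and ±100 for the full control effect; nearly all actives have a fitted effect of over 55% in size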
# * = called active by the depositor; i = inactive; ? = inconclusive; . = not tested or not shown. A selection: hits, their analogues and other compounds. The true share with any hit is near 9.3%. Unless noted, calls come from the whole dose curve; as a rule, active = well fitted curve in the direction sought with a large enough effect; inconclusive = small, poorly fitted or top-dose-only effect, or another doubt; inactive = no such curve, though single readings can be large; an effect the other way counts as inactive or inconclusive.
SMILES,VACV mCherry inh,HCMV antiviral,VACV Venus inh,HCV inhibitor,Sm TGR inh,FMDV inh,HCV inh confirm,HCV cytotox
COc1cc(Cl)c(C)cc1NC(=O)CC1CCCC1,-12%,-4,-13%,?,1%,-1%,.,.
Cc1cc(C)c(C(=O)OCCNC(=O)c2cccnc2)cc1C,.,-25,.,8.9µM*,-1%,-18%,?,-24%
Cn1cc(CN2CCC(n3nccc3NC(=O)c3ccccc3Cl)CC2)cn1,i,-29,-10%,.,-20%,0%,.,.
COc1ccc2[nH]c3c(c2c1)CCN1C(=O)N([C@@H](C)C(=O)NCCc2ccc(OC)c(OC)c2)C(=O)[C@]31C,-3%,12,0%,?,-6%,?,.,.
CCOCCCn1c(=N)c(C(N)=S)cc2c(=O)n3cccc(C)c3nc21,.,-17,.,?,-6%,-24%,20µM*,-98%
COC(=O)c1c(NC(=O)Cc2cccs2)sc2c1CCCC2,i,?,-28%,5µM*,-1%,5%,13µM*,?
COC(=O)CC1Nc2ccccc2SC1=O (stereo not drawn),.,-10,.,9%,9%,2%,.,.
COc1ccc2[nH]c3c(c2c1)CCNC3=O,.,-25,.,.,.,8%,.,.
COC(=O)C1=C(c2ccc(F)cc2OCc2ccccc2)C[C@@H]2CC[C@H]1N2C(=O)NCc1ccc(F)cc1,-32%,-20,-26%,?,-9%,-31%,.,.
CCC(C)NC(=O)CSc1c2c(nc3cc(Cl)ccc13)CCCC2 (stereo not drawn),1%,-6,-9%,.,-1%,?,.,.
COC(=O)C1=C(c2ccc(F)cc2OCc2ccccc2)C[C@@H]2CC[C@H]1N2C(=O)N1CCCCC1,-13%,-14,?,?,-16%,-15%,.,.
Cc1cc(Cl)c2oc(C(=O)N3CCN(C(=O)c4ccco4)CC3)c(C)c2c1,.,35,.,?,?,-8%,?,-12%
Cc1nn(C)c(C)c1NC(=O)CCSc1nc(-c2ccco2)cc(C(F)(F)F)n1,.,?,-22%,4µM*,?,0%,?,-22%
COc1ccc(C(=O)CSc2nnc(-c3ccccc3)o2)cc1,.,-11,-9%,-3%,-9%,-18%,.,.
Nc1c(C(=O)NCc2cccs2)nnn1CC(=O)Nc1cccc(F)c1,-5%,12,-2%,.,0%,-14%,.,.
O=C(Nc1ccc(F)cc1F)N1CCCN(c2ccc(C(F)(F)F)cn2)CC1,?,-37,?,5µM*,-1%,?,5.6µM*,7.9µM*
CCCCCn1c(=O)c(C(=O)NCc2ccco2)c(O)c2ccccc21,3%,-29,-9%,?,-10%,-19%,25µM*,?
O=C(NNc1ccnc2cc(Cl)ccc12)C1CCCCC1,-1%,-82*,-10%,2.8µM*,3%,?,0.89µM*,1.6µM*
COc1ccc(Nc2nc(N)nc(CCl)n2)cc1,.,-98*,.,4µM*,35µM*,45%,6.3µM*,2.5µM*
Cc1ccccc1C1C(C#N)=C2N=C(N)c3c(sc4c3CCCCC4)N2C2=C1C(=O)CC(C)(C)C2 (stereo not drawn),.,15,.,?,-15%,0%,.,.
N#C/C(=C\Nc1ccc2cn[nH]c2c1)c1nc(-c2ccccc2)cs1,i,37,-13%,0.89µM*,-3%,-24%,3.1µM*,-54%
CNC(=S)Nc1ccc(N2CCN(c3ccc(C(F)(F)F)cn3)CC2)nc1,-20%,?,?,2.5µM*,-24%,-25%,5µM*,?
Cn1cc(CNCc2ccc(OC(F)(F)F)cc2)c(-c2ccc3c(c2)OCCO3)n1,.,-81*,.,1µM*,6%,?,1µM*,5µM*
CN1CCc2c(sc(NC(=O)c3ccc([N+](=O)[O-])o3)c2C(N)=O)C1,?,-104*,2.2µM*,4µM*,?,-6%,14µM*,?
COc1ccc(C(C)(NC(C)=O)c2nc(-c3cccc(C(=O)O)c3)cs2)cc1 (stereo not drawn),-10%,-20,-16%,.,.,9%,.,.
SMILES,VACV mCherry inh,HCMV antiviral,VACV Venus inh,HCV inhibitor,Sm TGR inh,FMDV inh,HCV inh confirm,HCV cytotox
CCC(C)NC(=O)CSc1nc(-c2cccs2)cc(C(F)(F)F)n1 (stereo not drawn),i,?,-18%,4.5µM*,0%,.,20µM*,-36%
NC(=O)C1CCN(CC(O)CSc2ccccc2)CC1 (stereo not drawn),.,9,.,9%,2%,5%,.,.
Cc1cccc(C(=O)C2CCN(S(=O)(=O)c3cccc(C(=O)O)c3)CC2)c1,-17%,10,0%,4%,-12%,-8%,.,.
CCOC(=O)C1(C)CCCN(C(=O)c2cccs2)C1 (stereo not drawn),-7%,-15,5%,.,.,-22%,.,.
CC1(C)CC(NS(=O)(=O)c2ccc(F)cc2)CC(C)(C)N1,i,39,-1%,5%,2%,0%,.,.
COC1C(O)C(C)OC(OC2CCC3(C)C(CCC4C3C(O)CC3(C)C(C5=CC(=O)OC5)CCC43O)C2)C1O (stereo not drawn),0.25µM*,-99*,0.35µM*,1.6µM*,.,-21%,1.1µM*,?
COc1ccc(-c2oc3ccccc3c2C(=O)OCc2ccc(O)cc2)cc1,-14%,21,?,?,8%,-11%,.,.
CC1OC(NCCc2ccccc2)C(O)C(O)C1O (stereo not drawn),-10%,32,-4%,-6%,1%,-15%,.,.
CN1CCN(CC#CCn2c3ccccc3c3ccccc32)CC1,?,-4,-30%,4µM*,-2%,9%,7µM*,13%
c1ccc(Nc2nc(NCc3ccco3)c3ccccc3n2)cc1,i,-66*,?,4µM*,-1%,14µM*,14µM*,25µM*
CCc1ccc(OCC(O)CN2CCC(CN3C(=O)c4cccc5cccc(c45)C3=O)CC2)cc1 (stereo not drawn),-13%,20,-4%,6.3µM*,-6%,-28%,7µM*,14µM*
COc1cccc(N(C(=O)CCl)C(C(=O)NCCc2ccccc2)c2cccs2)c1 (stereo not drawn),?,-100*,?,0.71µM*,10µM*,16µM*,0.89µM*,0.5µM*
CCOc1ccc(/C=C/c2nc(C#N)c(N3CCN(CC)CC3)o2)cc1,-19%,-20,-14%,.,0%,-4%,.,.
Cc1cc(Nc2cccc(F)c2)nc(-c2ccccc2O)n1,?,-27,?,4.5µM*,-25%,.,7.9µM*,-2%
C[C@]12CCC3C(CC[C@H]4C[C@@H](O)CC[C@]34C)C1CCC2=O (stereo partly drawn),7%,.,-7%,30%,.,-28%,.,.
Cc1ccc(NC(=O)N(Cc2cccs2)Cc2cc3cc4c(cc3[nH]c2=O)OCO4)cc1,.,18,.,-2%,-2%,.,.,.

# Screening results deposited in PubChem by National Center for Advancing Translational Sciences (NCATS).
